Fluor 339 460: intrinsic fluorescence of library compounds, ex339/em460 – biochemical, MLSMR library, data from DPM-DC assay, artefact control, profiling panel. 65,000 tested, 5.5% active. compound autofluorescence, ex339/em460 nm, NADH buffer; hits give high values; 1 = no-compound wells, NADH background. fluorescence fold increase at 10 µM. AID 709;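 active means at 10 µM, mean starting fluorescence two-fold or more over control wells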;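 further: signal is the first read of a kinetic run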
A340 absorber: compounds absorbing at 340 nm. compound absorbance at 340 nm, fold over control. fold change at 10 µM. 65,000 tested, under 10 active;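 active means at 10 µM dose, initial 340 nm absorbance at least 2 fold that of control wells; inactive means change under 2 fold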;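 further: initial absorbance extrapolated from kinetic A340 decline of NADH oxidation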
Spn DPM-DC inh: inhibitors of Streptococcus pneumoniae diphosphomevalonate decarboxylase; purified DPM-DC, PK/LDH coupled NADH fluorescence; calls only at 10 µM; 65,000 tested, 0.49% active;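 active means the 320 compounds with the highest percent inhibition in the single-dose primary screen, excluding strongly autofluorescent ones, cut at about 32% in these data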;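 further: kinetic rate of NADH fluorescence loss reporting ADP formed by the decarboxylase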
NADH enzymes: inhibition of NAD/NADH coupling enzymes, library profiling. IC50, µM (top dose mostly 10 µM), for inactives: at the top dose inhibition. coupled PK/LDH NADH assays, four targets. AID 774. 65,000 tested, 0.02% active;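 active means single-dose screening hits from any of four coupled enzyme assays that gave an IC50 when retested across doses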;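 further: the DPM-DC format reads NADH fluorescence rather than 340 nm absorbance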
Spn MK inh: S. pneumoniae mevalonate kinase inhibition; 65,000 tested, 0.48% active; AID 555; inhibition, % at 10 µM; purified MK, PK/LDH-coupled NADH absorbance 340 nm;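 active means ranked among the strongest by inhibition in the single 10 µM screen, a fixed top-ranked set picked for dose follow-up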
PMK inhibit: inhibitors of Streptococcus pneumoniae phosphomevalonate kinase. purified PMK, PK/LDH-coupled NADH absorbance 340 nm. inhibition, % at 10 µM. 65,000 tested, 0.49% active. AID 539;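 active means top-ranked compounds by inhibition in the single 10 µM screen, taking a fixed number of the strongest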;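 further: 0% = full reaction with DMSO carrier and 100% = background rate without enzyme reaction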
An asterisk follows results filed as active; i = inactive; nt = not tested or not shown; + = active, no number. An excerpt weighted towards active compounds, which were near 6.3% of everything screened.

SMILES	Fluor 339 460	A340 absorber	Spn DPM-DC inh	NADH enzymes	Spn MK inh	PMK inhibit
CCOC(=O)c1nc(-c2ccccc2)oc1N(C)C	4.9*	1.1	nt	5%	0	9
Cc1ccc2nc3c(cc(C(=O)NCC4CCCO4)c(=N)n3CCCOC(C)C)c(=O)n2c1 (stereo not given)	3.7*	1.1	nt	15%	19	10
CC1CCCCN1S(=O)(=O)c1ccc2c(c1)CCN2C(=O)C1CCC1 (stereo not given)	1.2	0.98	i	4%	8	5
O=C(Nc1cccc(-c2nc3cccnc3s2)c1)c1ccco1	1.2	1	i	6%	0	17
CC(C)N1C(=O)C2C(c3ccccc3O)NC(C)(C(=O)O)C2C1=O (stereo not given)	1.1	0.99	i	7%	9	11
CCC(C)NC(=O)CCC(=O)Nc1ccc2nc(N3CCOCC3)cc(C)c2c1 (stereo not given)	5*	1.1	nt	4%	0	8
Cc1cccn2c(=O)c3cc(C(=O)NC(C)c4ccccc4)c(=N)n(CCCn4ccnc4)c3nc12 (stereo not given)	3.8*	1.1	nt	3%	0	6
COCCCNC(=O)C1C2C=CC3(CN(Cc4ccc(C)cc4)C(=O)C13)O2 (stereo not given)	0.85	1	i	12%	0	25*
CN1CCN(c2nc3c(c(=O)n(C)c(=O)n3C)n2Cc2cccc3ccccc23)CC1	1	0.98	i	5%	+	3
COC(=O)c1c(NC(=O)c2ccoc2C)sc2c1CCC2	2.4*	1.1	+	14%	5	4
O=C1CC(Cc2ccccc2)C(=O)N1CCCn1ccnc1 (stereo not given)	0.68	1.1	i	3%	i	i
CCOc1nc(Nc2ccc(-c3nc4ccccc4o3)cc2)nc(N2CCOCC2)n1	4.8*	1.1	nt	4%	0	8
CC(=O)Nc1ccc2oc(-c3ccccc3Br)nc2c1	2.2*	1	i	11%	7	5
O=C1CC(c2cccnc2)c2cc3c(cc2N1)OCO3 (stereo not given)	1.1	1	+	5%	12	10
CCCCn1c(NC(=O)c2ccccc2Cl)c(C#N)c2nc3ccccc3nc21	4*	1.1	nt	5%	9	0
CCOC(=O)CCSc1nc(C)c2ccccc2n1	1.2	1.1	i	3%	0	9
C=CCc1ccccc1OCCCCN1CCCC1	1	1	i	6%	45*	9
CC(C(=O)Nc1ccccc1-c1ccccc1)N1CCN(C(=O)c2ccco2)CC1 (stereo not given)	1	0.98	i	3%	0	12
COc1cc(-c2noc(-c3cccs3)n2)cc(OC)c1OC	1.1	1	i	6%	5	11
O=C(NC1CCCC1)c1ccc2nc[nH]c2c1	1.1	1	i	4%	11	11
COC(=O)c1cc(NS(=O)(=O)c2ccc(OC)c(OC)c2)ccc1Cl	1.1	1	i	6%	9	10
CCN(CC)CCCN(Cc1cc2cc3c(cc2[nH]c1=O)OCCO3)C(=O)Nc1ccc(F)cc1	3.2*	1.1	i	11%	nt	6
CSc1nnc(-c2ccccc2)o1	1.1	1	i	3%	7	2
COc1cc2c(cc1NC(=O)CSCC(=O)O)oc1ccccc12	1.1	1.1	i	4%	11	1
COc1ccc(NC(=O)c2ccco2)cc1NC(=O)c1ccc(C)cc1	1.1	1	i	9%	0	27*
SMILES	Fluor 339 460	A340 absorber	Spn DPM-DC inh	NADH enzymes	Spn MK inh	PMK inhibit
CCOC(=O)Cc1csc(-n2sc3ccccc3c2=O)n1	1.2	1	+	55%	67*	16
CNC(=O)c1[nH]cnc1C(=O)Nc1cccc(OC)c1	1.1	1.1	i	4%	4	8
CCN(CC)S(=O)(=O)c1cccc(C(=O)OCC(=O)N2CC(=O)Nc3ccccc32)c1	1.1	1	i	4%	1	11
CCNC(=O)c1cc2c(=O)n3cccc(C)c3nc2n(Cc2ccc(C)cc2)c1=N	3.8*	1	nt	9%	7	11
c1ccc(-c2nn3c(-c4ccncc4)nnc3s2)nc1	1.1	1	i	3%	6	0
O=C(c1cc2ccccc2oc1=O)N1CCCN(C(=O)c2cc3ccccc3oc2=O)CC1	1.4	1.1	i	5%	0	16
Cc1c(CCC(=O)O)c(=O)oc2cc3occ(-c4ccc(F)cc4)c3cc12	1.6	1.1	i	9%	11	8
Cc1c(NC(=O)CN2C(=O)c3ccccc3S2(=O)=O)c(=O)n(-c2ccccc2)n1C	1.1	1	i	5%	9	6
N#CCC(=O)NCCCOC(=O)Nc1ccc(Cl)c(Cl)c1	1.1	1	i	2%	6	0
O=C(COC(=O)C1CC2C=CC1C2)Nc1ccc2c(c1)OC(F)(F)O2 (stereo not given)	1.1	0.98	i	2%	4	0
C=CCn1c(-c2ccc(OC)cc2)nc2ccccc21	1.1	0.98	i	2%	2	7
CCOC(=O)Cc1c(C)nc2c(-c3cccc(Br)c3)c[nH]n2c1=O	2.2*	1.1	nt	3%	1	4
CC(C)c1cc(C(F)(F)F)n2nc(C(=O)Nc3ccc4c(c3)OCO4)cc2n1	1	1	i	6%	8	10
CC1CCN(C(=O)CSc2nc3ccccc3[nH]2)CC1	1	1.1	i	3%	1	32*
Cc1nnc(SCc2ccccc2)n1N	1	0.96	i	4%	4	26*
O=C(COc1ccccc1)Nc1ccc(Cl)c(-c2nc3ncccc3o2)c1	1.3	1.2	i	0%	1	0
COc1ccc2c(C(F)(F)F)cc(=O)oc2c1C	2.9*	1	nt	2%	11	3
O=C(NCc1n[nH]c(=S)n1-c1ccccc1)c1ccco1	1.1	1	i	17%	41*	9
COC(=O)c1c(C#N)c(N)nc2c1CCCC2	3.8*	1.1	nt	6%	12	0
Cc1c(Cl)cccc1N1C(=O)C2ON(c3ccccc3)C(c3cccnc3)C2C1=O (stereo not given)	1.1	1.1	i	3%	8	0
O=C(CSc1ccc2c(c1)OCCO2)NCc1ccco1	0.99	1	i	7%	2	14
Cc1ccc(-c2oc3ccccc3c(=O)c2O)cc1	1.4	1	i	3%	7	8
O=C(NCc1ccccc1)N(Cc1nc2ccccc2c(=O)[nH]1)C1CCCC1	3.8*	1	nt	8%	10	5
CCc1cc2c(=O)c(-c3cnn(-c4ccccc4)c3)coc2c(CN2CCOCC2)c1O	2.9*	0.97	i	9%	2	14
COCCNc1cc(C)c(C#N)c2nc3ccccc3n12	2.3*	1	nt	7%	9	5
N#Cc1nc(-c2cccs2)oc1NCC1CCCO1 (stereo not given)	2.3*	1.1	nt	1%	2	0

Screens: PubChem BioAssay, SRMLSC
